Data as given in PubChem BioAssay (Tox21).
Results filed as inconclusive are left out. Entries that show only a call come without a potency. The source made the active and inactive calls. Unless noted, calls follow the shape of the dose curve; as a rule, active = well fitted curve in the direction sought with a large enough effect in the repeat runs; inconclusive = weak or mixed curves; inactive = no such curve, though single readings can be large; an effect the other way counts as inactive or inconclusive.

Legend:
[1] = qHTS assay for small molecules that induce genotoxicity in human embryonic kidney cells expressing luciferase-tagged ATAD5 (AID 651632); also: nearly all actives have a fitted effect of over 15% in size
In short: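 Cells were seeded at 2,000 per well, dosed with compound, and incubated 16 hr at 37C in 5% CO2. Luciferase activity was then quantified after a 30 min room-temperature incubation with Amplite.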

[2] = qHTS assay for small molecule agonists of the p53 signaling pathway - cell viability (AID 651633; calls by dose curve; also: nearly all actives have a fitted effect of over 30% in size; also: potency is read from the fitted curve at half-maximal effect)
In short: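 p53RE-bla cells were treated with compound for 16 hours at 37 C. Cytotoxicity was then measured as CellTiter-Glo luminescence after 30 min at room temperature.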

[3] = qHTS assay for small molecules that induce genotoxicity in human embryonic kidney cells expressing luciferase-tagged ATAD5 - cell viability (AID 651634; calls by dose curve; also: nearly all actives have a fitted effect of over 25% in size)
In short: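 Cells (HEK293T, luciferase-tagged ATAD5) are seeded at 2,000 per well, dosed with compound or DMSO vehicle, and incubated 15.5 hr at 37C and 5% CO2. CellTiter-Fluor is added for 30 min before fluorescence is measured.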

[4] = qHTS assay for small molecule disruptors of the mitochondrial membrane potential - cell viability (AID 720634; calls by dose curve; also: nearly all actives have a fitted effect of over 20% in size; also: potency is read from the fitted curve at half-maximal effect)
In short: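 Cytotoxicity was measured by ATP quantitation in HepG2 wells that had first been treated with compound for 1 hr and stained with m-MPI dye; CellTiter-Glo incubation was 30 min at room temperature.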

[5] = qHTS assay for small molecule disruptors of the mitochondrial membrane potential (AID 720635); also: potency is read from the fitted curve at half-maximal effect
In short: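 HepG2 cells exposed to compound 1 hr at 37C, then Mito-MPS dye 30 min. Ratio read of aggregate (540/590 nm) versus monomer (490/535 nm) fluorescence.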

[6] = qHTS assay to test for compound auto fluorescence at 590 nm (red) in HepG2 cells (AID 720674)
In short: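 Seeding: 2,000 HepG2 cells/well, MEM/10% FBS, overnight 37 C. Dosing: compound vs DMSO. Incubation: 1 hr, 37 C, 5% CO2. Read: fluorescence 540 ex/590 em, Rose Bengal sodium as red reference.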

[7] = qHTS assay to test for compound auto fluorescence at 535 nm (green) in HepG2 cells (AID 720675)
[8] = qHTS assay to test for compound auto fluorescence at 460 nm (blue) in HEK293 cells (AID 720678)
In short: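 Cells were seeded and left to adhere for 4-5 hr at 37C. Compounds were then pin-transferred. After an overnight incubation at 37C under 5% CO2, intrinsic fluorescence at 405/460 nm was measured and referenced to triamterene.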

[9] = qHTS assay to test for compound auto fluorescence at 590 nm (red) in HEK293 cells (AID 720679)
In short: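 Each well held 2,000 HEK293 cells in medium containing 10% dialyzed FBS. Following 4-5 hr attachment at 37C, 23 nL test compound or DMSO was added; plates sat overnight, and red fluorescence (540/590nm) was recorded.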

With `O=P(O)(O)OC[C@H](O)CO` the Potency [1] was “inactive”, the Potency [2] was “inactive” and the Potency [3] was “inactive”. The Potency [4] was “inactive”, the Potency [5] was “inactive” and the Potency [6] was “inactive”. For the same molecule, the Potency [7] was “inactive”, the Potency [8] was “inactive” and the Potency [9] was “inactive”.

For `O=C(CCCCCCCCCCCCC1CCCC1)Nc1ccc(S(=O)(=O)c2ccc(NC(=O)CCCCCCCCCCCCC3CCCC3)cc2)cc1`, the Potency [1] was “inactive”, the Potency [2] was “inactive” and the Potency [3] was “inactive”. The Potency [4] was “inactive”, the Potency [5] was “inactive” and the Potency [6] was “inactive”. For the same molecule, the Potency [7] was “inactive”, the Potency [8] was “inactive” and the Potency [9] was “inactive”.

For `FCOC(C(F)(F)F)C(F)(F)F`, the Potency [1] was “inactive”, the Potency [2] was “inactive” and the Potency [3] was “inactive”. The Potency [4] was “inactive”, the Potency [5] was “inactive” and the Potency [6] was “inactive”. For the same molecule, the Potency [7] was “inactive”, the Potency [8] was “inactive” and the Potency [9] was “inactive”.

For `O=C(O)C1=C(CSc2nnnn2CS(=O)(=O)O)CS[C@@H]2[C@H](NC(=O)[C@H](O)c3ccccc3)C(=O)N12`, the Potency [1] was “inactive”, the Potency [2] was “inactive” and the Potency [3] was “inactive”. The Potency [4] was “inactive”, the Potency [5] was “inactive” and the Potency [6] was “inactive”. The Potency [7] was “inactive”, the Potency [8] was “inactive” and the Potency [9] was “inactive”.

With `C#C[C@]1(O)CC[C@H]2[C@@H]3CCC4=CC(=O)CC[C@@H]4[C@H]3C(=C)C[C@@]21CC` the Potency [1] was “inactive”, the Potency [2] was “inactive” and the Potency [3] was “inactive”. The Potency [4] was “inactive”, the Potency [5] was “inactive” and the Potency [6] was “inactive”. The Potency [7] was “inactive”, the Potency [8] was “inactive” and the Potency [9] was “inactive”.

With `CC(/C=C/C=C(\C)C(=O)O[C@@H]1O[C@H](CO[C@@H]2O[C@H](CO)[C@@H](O)[C@H](O)[C@H]2O)[C@@H](O)[C@H](O)[C@H]1O)=C\C=C\C=C(C)\C=C\C=C(/C)C(=O)O[C@@H]1O[C@H](CO[C@@H]2O[C@H](CO)[C@@H](O)[C@H](O)[C@H]2O)[C@@H](O)[C@H](O)[C@H]1O` the Potency [1] was “inactive”, the Potency [2] was “inactive” and the Potency [3] was “inactive”. For the same molecule, the Potency [4] was “inactive”, the Potency [5] was “inactive” and the Potency [6] was “inactive”. For the same molecule, the Potency [7] was “inactive”, the Potency [8] was “inactive” and the Potency [9] was “inactive”.

For `CC(=O)N[C@@H](C=O)[C@@H](O)[C@H](O)[C@H](O)CO`, the Potency [1] was “inactive”, the Potency [2] was “inactive” and the Potency [3] was “inactive”. The Potency [4] was “inactive”, the Potency [5] was “inactive” and the Potency [6] was “inactive”. The Potency [7] was “inactive”, the Potency [8] was “inactive” and the Potency [9] was “inactive”.

In the case of `O=C(COc1ccc(Cl)cc1)OCCNC12CC3CC(CC(C3)C1)C2`, the Potency [1] was “inactive”, the Potency [2] was “inactive” and the Potency [3] was “inactive”. The Potency [4] was “inactive”, the Potency [5] was “inactive” and the Potency [6] was “inactive”. The Potency [7] was “inactive”, the Potency [8] was “inactive” and the Potency [9] was “inactive”.

With `CN(CCO)CC(O)Cn1cnc2c1c(=O)n(C)c(=O)n2C` (stereo not given) (tested in a mixture with another compound) the Potency [1] was “inactive”, the Potency [2] was “inactive” and the Potency [3] was “inactive”. The Potency [4] was “inactive”, the Potency [5] was “inactive” and the Potency [6] was “inactive”. For the same molecule, the Potency [7] was “inactive”, the Potency [8] was “inactive” and the Potency [9] was “inactive”.

In the case of `C=C1CC[C@@H]2[C@](C)(CO)[C@H](O)CC[C@@]2(C)[C@@H]1C/C=C1/C(=O)OC[C@H]1O`, the Potency [1] was “inactive”, the Potency [2] was “inactive” and the Potency [3] was “inactive”. For the same molecule, the Potency [4] was “inactive”, the Potency [5] was “inactive” and the Potency [6] was “inactive”. For the same molecule, the Potency [7] was “inactive”, the Potency [8] was “inactive” and the Potency [9] was “inactive”.

With `Nc1ncnc2c1ncn2CCOCP(=O)(O)O` the Potency [1] was “inactive”, the Potency [2] was “inactive” and the Potency [3] was “inactive”. The Potency [4] was “inactive”, the Potency [5] was “inactive” and the Potency [6] was “inactive”. The Potency [7] was “inactive”, the Potency [8] was “inactive” and the Potency [9] was “inactive”.

For `CC(O)[C@@H]1NC(=O)[C@H](Cc2ccccc2)NC(=O)[C@H](C(C)O)NC(=O)[C@H](CCCCN)NC(=O)[C@H](Cc2c[nH]c3ccccc23)NC(=O)[C@H](Cc2ccccc2)NC(=O)[C@H](Cc2ccccc2)NC(=O)[C@H](CC(N)=O)NC(=O)[C@H](CCCCN)NC(=O)[C@@H](NC(=O)CNC(=O)[C@H](C)N)CSSC[C@@H](C(=O)O)NC(=O)[C@H](CO)NC1=O` (stereo not given in full), the Potency [1] was “inactive”, the Potency [2] was “inactive” and the Potency [3] was “inactive”. The Potency [4] was “inactive”, the Potency [5] was “inactive” and the Potency [6] was “inactive”. For the same molecule, the Potency [7] was “inactive”, the Potency [8] was “inactive” and the Potency [9] was “inactive”.

For `CCOC(=O)[C@@H](N)CS`, the Potency [1] was “inactive”, the Potency [2] was “inactive” and the Potency [3] was “inactive”. For the same molecule, the Potency [4] was “inactive”, the Potency [5] was “inactive” and the Potency [6] was “inactive”. The Potency [7] was “inactive”, the Potency [8] was “inactive” and the Potency [9] was “inactive”.

In the case of `CCCCCC(O)/C=C/C=O` (stereo not given), the Potency [1] was “inactive”, the Potency [2] was “inactive” and the Potency [3] was “inactive”. For the same molecule, the Potency [4] was “inactive”, the Potency [5] was “inactive” and the Potency [6] was “inactive”. For the same molecule, the Potency [7] was “inactive”, the Potency [8] was “inactive” and the Potency [9] was “inactive”.

In the case of `C/C(=C(\CCOC(=O)c1ccccc1)SS/C(CCOC(=O)c1ccccc1)=C(/C)N(C=O)Cc1cnc(C)nc1N)N(C=O)Cc1cnc(C)nc1N`, the Potency [1] was “inactive”, the Potency [2] was “inactive” and the Potency [3] was “inactive”. For the same molecule, the Potency [4] was “inactive”, the Potency [5] was “inactive” and the Potency [6] was “inactive”. The Potency [8] was “inactive”.

With `O=C(OCc1ccccc1)c1cccnc1` the Potency [1] was “inactive”, the Potency [2] was “inactive” and the Potency [3] was “inactive”. The Potency [4] was “inactive”, the Potency [5] was 23.7 µM (active) and the Potency [6] was “inactive”. For the same molecule, the Potency [8] was “inactive” and the Potency [9] was “inactive”.

For `COc1cc(/C=C/C(=O)N2CCN(CC(=O)N3CCCC3)CC2)cc(OC)c1OC`, the Potency [1] was “inactive”, the Potency [2] was “inactive” and the Potency [3] was “inactive”. For the same molecule, the Potency [4] was “inactive”, the Potency [5] was “inactive” and the Potency [6] was “inactive”. For the same molecule, the Potency [7] was “inactive”, the Potency [8] was “inactive” and the Potency [9] was “inactive”.

For `COc1ccc2c(c1)N(C[C@H](C)CN(C)C)c1ccccc1S2`, the Potency [1] was “inactive”, the Potency [2] was “inactive” and the Potency [3] was “inactive”. For the same molecule, the Potency [4] was “inactive”, the Potency [6] was “inactive” and the Potency [7] was “inactive”. The Potency [8] was “inactive” and the Potency [9] was “inactive”.

For `S=C=Nc1ccc(N=C=S)cc1`, the Potency [1] was “inactive”, the Potency [2] was “inactive” and the Potency [3] was “inactive”. For the same molecule, the Potency [4] was “inactive”, the Potency [6] was “inactive” and the Potency [7] was “inactive”. The Potency [8] was “inactive” and the Potency [9] was “inactive”.

In the case of `O=[N+]([O-])c1c(Cl)cccc1-c1c[nH]cc1Cl`, the Potency [1] was “inactive”, the Potency [2] was 33.5 µM (active) and the Potency [3] was “inactive”. The Potency [4] was 10.6 µM (active), the Potency [5] was 2.98 µM (active) and the Potency [6] was “inactive”. For the same molecule, the Potency [7] was “inactive”, the Potency [8] was “inactive” and the Potency [9] was “inactive”.
